Experimental findings from PubChem BioAssay (NCATS) are described below.

Experiment [1] concerns the target Glucocorticoid receptor (Homo sapiens) (UniProt P04150). Put plainly: qHTS assay for small molecule antagonists of glucocorticoid receptor signaling (AID 588533; active means well fitted inhibition curve with a large enough effect in the signal ratio, with a control signal flat, not every such curve was filed as active; the % refers to the signal ratio; further: on the % scale 0 is the no-effect control and ±100 the full control effect). In short, it runs like this:
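Antagonist-mode qHTS: compound titrations added to GRE-bla HeLa cells, then dexamethasone 2 nM final; 18 h, 37 C. CCF4 FRET fluorescence normalized to dexamethasone and DMSO; IC50 from Hill fit.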

A short description of experiment [2]: qHTS assay for small molecule antagonists of peroxisome proliferator-activated receptor delta signaling (AID 588535; active means well fitted inhibition curve with a large enough effect in the signal ratio, with a control signal flat, not every such curve was filed as active; the % refers to the signal ratio;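 on max response: cells co-treated with a PPAR-delta agonist as stimulator during compound exposure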). To be noted: HEK293T PPARd-UAS-bla, beta-lactamase FRET ratio, 18 h; 460 nm channel. The procedure, abridged: (§1)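 Beta-lactamase reporter read-out (405 nm excitation, 460/530 nm emission) after CCF4 loading for 2 hrs at RT. HEK293T PPAR-delta-UAS-bla cells, 2% charcoal/dextran FBS, compounds for 18 hrs at 37 C. Hill fit gave IC50 and efficacy.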

Experiment [3] concerns the target Peroxisome proliferator-activated receptor delta (Homo sapiens) (UniProt Q03181). Described as above. The procedure, abridged: as §1
Experiment [4] addresses Peroxisome proliferator-activated receptor gamma (Homo sapiens) (UniProt P37231). In words: qHTS assay for small molecule agonists of peroxisome proliferator-activated receptor gamma signaling (AID 588536; active means well fitted curve in the direction sought with a large enough effect in the signal ratio, with a control signal flat, not every such curve was filed as active; the % refers to the signal ratio;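 further: 0% = DMSO basal wells and 100% = rosiglitazone at 2 µM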). In short, it runs like this: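 Beta-lactamase reporter read-out: CCF4 fluorescence (ex 405, em 460/530 nm) after 2 h at RT. HEK293 GeneBLAzer cells were treated for 16 h at 37 C. Hill fits gave EC50 and efficacy versus 2 uM rosiglitazone (100%) and DMSO (0%).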

Experiment [5] addresses Vitamin D3 receptor (Homo sapiens) (UniProt P11473). Put plainly: qHTS assay for small molecule antagonists of vitamin D receptor signaling (AID 588541).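 Further: receptor activated by calcitriol during compound treatment; series mostly up to about 77 µM; on the % scale 0 is the no-effect control and ±100 the full control effect.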 The procedure, abridged:
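VDR-UAS-bla HEK293T cells in 2% charcoal-stripped FBS were stimulated with 1-alpha,25-dihydroxyvitamin D3 (3 nM final) plus compound for 16 h at 37 C. The beta-lactamase CCF4 readout was normalized to 50 nM agonist and DMSO, and Hill fits gave IC50.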

The target is the same in experiment [6]. Put plainly: qHTS assay for small molecule agonists of vitamin D receptor signaling (AID 588543).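 Further: 0% = DMSO basal and 100% = reference agonist control.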 In short, it runs like this:
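Measured: β-lactamase reporter activity (CCF4, 405 nm excitation, 460/530 nm emission) in HEK293T VDR-UAS-bla cells after 16 h compound exposure at 37 °C. Normalization against 50 nM 1α,25-dihydroxyvitamin D3 and DMSO; Hill-fit EC50.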

Experiment [7] is described as follows: qHTS assay for small molecule agonists of retinoid X receptor alpha signaling (AID 588544).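 On activation: 0% = DMSO basal wells and 100% = reference agonist.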 To be noted: HEK293T RXRa-UAS-bla, beta-lactamase reporter, 18 h; 530 nm emission.
Experiment [8] has as its target Retinoic acid receptor RXR-alpha (Homo sapiens) (UniProt P19793). Described as above.
The target of experiment [9] is Thyroid hormone receptor beta (Homo sapiens) (UniProt P10828). In words: qHTS assay for small molecule agonists of thyroid hormone receptor beta signaling (AID 588545).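 Further: 0% = DMSO only and 100% = 10 nM T3.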 The procedure, abridged: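 Compounds were tested as agonists in TR-UAS-bla-GripTite HEK 293 cells. After 18 hrs at 37 C, CCF4 substrate was added and fluorescence read after 2 hrs at room temperature.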

A short description of experiment [10]: qHTS assay for small molecule antagonists of retinoid X receptor alpha signaling (AID 588546; active means well fitted inhibition curve with a large enough effect in the signal ratio, with a control signal flat, not every such curve was filed as active; the % refers to the signal ratio;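 further: cells stimulated with 9-cis-retinoic acid as agonist; on the % scale 0 is the no-effect control and ±100 the full control effect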). To be noted: HEK293T RXRa-UAS-bla, beta-lactamase ratio, antagonist mode; measured here: W530 green channel, cytotoxicity proxy. The procedure, abridged:
(§2)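 Beta-lactamase reporter inhibition, read as CCF4 fluorescence ratio (ex 405, em 460/530 nm) after 2 h at RT. HEK293T UAS-bla cells, 2500/well, were stimulated with 9-cis-RA at 500 or 100 nM final alongside test compound for 18 h at 37 C.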

Experiment [11] addresses Thyroid hormone receptor beta (Homo sapiens) (UniProt P10828). In words: qHTS assay for small molecule antagonists of thyroid hormone receptor beta signaling (AID 588547; active means well fitted inhibition curve with a large enough effect in the signal ratio, with a control signal flat, not every such curve was filed as active; the % refers to the signal ratio). To be noted: TR-UAS-bla HEK293, beta-lactamase ratio, antagonist mode, 18 h. The procedure, abridged:
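TR-UAS-bla GripTite HEK293 cells in 2% charcoal/dextran FBS medium; compounds 0.59 nM to 92 uM with T3 at 0.4nM final, 18 h at 37 C. Beta-lactamase read by CCF4 fluorescence (460/530 nm); Hill fits gave IC50 and efficacy.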

The target of experiment [12] is Voltage-gated inwardly rectifying potassium channel KCNH2 (Homo sapiens) (UniProt Q12809). Put plainly: qHTS Assay for Small Molecule Inhibitors of the Human hERG Channel Activity (AID 588834; active means well fitted inhibition curve with a large enough effect;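 further: top concentration of the series differs between compounds; on the % scale 0 is the no-effect control and ±100 the full control effect; lower thallium flux fluorescence means stronger hERG block; nearly all actives have a fitted effect of over 50% in size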). In short, it runs like this:
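Homogeneous FluxOR thallium flux assay using hERG-expressing U2OS cells (BacMam). Compound treatment about 10 minutes preceded stimulation; reduced fluorescence taken as channel block.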

Experiment [13] can be described thus: qHTS assay for small molecule agonists of the antioxidant response element (ARE) signaling pathway (AID 651741; active means well fitted activation curve with a large enough effect in the signal ratio; the % refers to the signal ratio; further: % of control where 0% means no effect). The procedure, abridged: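 HepG2 ARE-bla reporter cells, 2,000/well; 5 h settle at 37 C/5% CO2; compound pin transfer (23 nL, DMSO); 16 h at 37 C; LiveBLAzer B/G FRET substrate, 2 h RT; fluorescence intensity read.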
Experiment [14] can be described thus: qHTS assay for small molecule activators of the p53 signaling pathway (AID 651743; active means well fitted activation curve with a large enough effect in the signal ratio, not every such curve was filed as active; the % refers to the signal ratio; further: series mostly up to about 92 µM; % of control where 0% means no effect). To be noted: HCT-116 p53RE-bla, beta-lactamase FRET ratio, 16 h; stronger effect = higher value. In short, it runs like this: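 Reporter: beta-lactamase driven by p53 response elements, stably integrated in HCT-116 cells. Cells seeded at 4,000/well, 5 h preincubation, compound (DMSO) 16 h at 37 C; B/G FRET substrate 2 h RT; fluorescence intensity read.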

Experiment [15] can be described thus: qHTS assay for small molecule activators of the nuclear factor-kappa B (NF-kB) signaling pathway (AID 651749; active means well fitted activation curve with a large enough effect in the signal ratio; the % refers to the signal ratio; further: series mostly up to about 77 µM; % of control where 0% means no effect). To be noted: NF-kB-bla ME-180 cells, beta-lactamase FRET ratio, 16 h; stronger effect = higher value. The procedure, abridged: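 NF-kB-bla ME-180 cells, 2,000/well; 23 nL compound or DMSO pinned; 16 hr, 37C/5% CO2; beta-lactamase FRET read-out.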
Experiment [16] has as its target Peroxisome proliferator-activated receptor gamma (Homo sapiens) (UniProt P37231). Put plainly: qHTS assay for small molecule antagonists of peroxisome proliferator-activated receptor gamma signaling (AID 588537; active means well fitted inhibition curve with a large enough effect in the signal ratio, with a control signal flat, not every such curve was filed as active; the % refers to the signal ratio;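 further: reporter cells co-stimulated with 50 nM rosiglitazone agonist during compound treatment; % of control where 0% means no effect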). In short, it runs like this:
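Read-out: CCF4 fluorescence (ex 405, em 460/530 nm) after 2 h at RT. Cells were HEK293 carrying a UAS-bla reporter and treated 16 h at 37 C with compound plus rosiglitazone (50 nM final). Normalized to rosiglitazone and DMSO.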

Experiment [17] has as its target Retinoic acid receptor RXR-alpha (Homo sapiens) (UniProt P19793). Put plainly: qHTS assay for small molecule antagonists of retinoid X receptor alpha signaling (AID 588546).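 Further: cells stimulated with 9-cis-retinoic acid as agonist; on the % scale 0 is the no-effect control and ±100 the full control effect.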 To be noted: HEK293T RXRa-UAS-bla, beta-lactamase ratio, antagonist mode. The procedure, abridged: as §2
For experiment [18], the target named is Glucocorticoid receptor (Homo sapiens) (UniProt P04150). In words: qHTS assay for small molecule agonists of glucocorticoid receptor signaling (AID 588532; active means well fitted curve in the direction sought with a large enough effect in the signal ratio, with a control signal flat; the % refers to the signal ratio;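 further: 100% = dexamethasone at 0.1 µM and 0% = DMSO only wells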). To be noted: HeLa MMTV-bla, beta-lactamase ratio, agonist, 18 h; stronger effect = higher value; percent of dexamethasone control, DMSO zero. The procedure, abridged: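 Cells were plated and rested 3-5 h at 37 C, compounds were added in titration and incubated 18 h, then CCF4 substrate was loaded for 2 h at RT before reading blue/green fluorescence. EC50 came from Hill-equation fitting.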

Inconclusive results are not listed. The source made the active and inactive calls. Unless noted, the call rests on the fitted dose curve.

Peroxisome proliferator-activated receptor gamma (Homo sapiens), sequence (P37231 whole entry, looked up): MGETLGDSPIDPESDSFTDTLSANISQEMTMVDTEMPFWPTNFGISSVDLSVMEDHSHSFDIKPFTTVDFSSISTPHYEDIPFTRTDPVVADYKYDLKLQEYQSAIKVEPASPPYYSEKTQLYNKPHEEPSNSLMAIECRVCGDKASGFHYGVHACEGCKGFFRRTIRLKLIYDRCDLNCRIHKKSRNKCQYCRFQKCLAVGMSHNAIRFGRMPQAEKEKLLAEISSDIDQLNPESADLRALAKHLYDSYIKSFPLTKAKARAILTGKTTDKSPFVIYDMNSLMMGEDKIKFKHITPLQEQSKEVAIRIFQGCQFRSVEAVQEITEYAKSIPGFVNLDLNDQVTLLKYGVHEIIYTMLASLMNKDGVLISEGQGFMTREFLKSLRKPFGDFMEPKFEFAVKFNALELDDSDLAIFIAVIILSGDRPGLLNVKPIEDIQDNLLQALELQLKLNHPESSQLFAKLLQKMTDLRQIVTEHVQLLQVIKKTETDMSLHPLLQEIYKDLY
Voltage-gated inwardly rectifying potassium channel KCNH2 (Homo sapiens), sequence (Q12809 whole entry, looked up): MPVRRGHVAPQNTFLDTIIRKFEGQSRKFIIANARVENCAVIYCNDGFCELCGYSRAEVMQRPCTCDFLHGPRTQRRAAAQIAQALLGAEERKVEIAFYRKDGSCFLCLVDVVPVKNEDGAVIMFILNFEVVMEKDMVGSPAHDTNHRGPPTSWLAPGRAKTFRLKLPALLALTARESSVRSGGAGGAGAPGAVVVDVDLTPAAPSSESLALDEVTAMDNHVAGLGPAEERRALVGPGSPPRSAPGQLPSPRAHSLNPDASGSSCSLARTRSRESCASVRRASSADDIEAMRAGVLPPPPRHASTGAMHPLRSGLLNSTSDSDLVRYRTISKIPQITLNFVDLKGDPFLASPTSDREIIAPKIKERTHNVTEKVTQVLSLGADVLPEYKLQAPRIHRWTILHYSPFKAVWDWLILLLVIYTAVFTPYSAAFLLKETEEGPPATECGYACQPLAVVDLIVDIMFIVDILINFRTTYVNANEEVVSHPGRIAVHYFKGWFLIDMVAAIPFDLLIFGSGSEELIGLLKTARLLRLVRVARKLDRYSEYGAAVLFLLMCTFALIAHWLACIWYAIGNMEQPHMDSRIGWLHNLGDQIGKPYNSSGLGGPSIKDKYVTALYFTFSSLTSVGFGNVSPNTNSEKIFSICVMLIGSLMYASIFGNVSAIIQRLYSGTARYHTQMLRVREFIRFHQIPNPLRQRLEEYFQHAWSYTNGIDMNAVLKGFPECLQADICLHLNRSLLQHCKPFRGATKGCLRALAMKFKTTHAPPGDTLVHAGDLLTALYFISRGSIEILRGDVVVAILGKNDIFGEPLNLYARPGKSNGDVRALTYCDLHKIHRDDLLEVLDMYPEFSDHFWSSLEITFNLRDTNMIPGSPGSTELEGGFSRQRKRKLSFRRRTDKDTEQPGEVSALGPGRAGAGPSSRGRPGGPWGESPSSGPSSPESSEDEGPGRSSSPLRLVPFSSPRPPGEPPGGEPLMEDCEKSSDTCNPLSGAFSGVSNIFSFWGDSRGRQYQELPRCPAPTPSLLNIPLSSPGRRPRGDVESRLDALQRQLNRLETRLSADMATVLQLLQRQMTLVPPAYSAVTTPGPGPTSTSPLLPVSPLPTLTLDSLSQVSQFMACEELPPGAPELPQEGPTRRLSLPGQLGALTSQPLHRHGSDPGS
Peroxisome proliferator-activated receptor delta (Homo sapiens), sequence (Q03181 whole entry, looked up): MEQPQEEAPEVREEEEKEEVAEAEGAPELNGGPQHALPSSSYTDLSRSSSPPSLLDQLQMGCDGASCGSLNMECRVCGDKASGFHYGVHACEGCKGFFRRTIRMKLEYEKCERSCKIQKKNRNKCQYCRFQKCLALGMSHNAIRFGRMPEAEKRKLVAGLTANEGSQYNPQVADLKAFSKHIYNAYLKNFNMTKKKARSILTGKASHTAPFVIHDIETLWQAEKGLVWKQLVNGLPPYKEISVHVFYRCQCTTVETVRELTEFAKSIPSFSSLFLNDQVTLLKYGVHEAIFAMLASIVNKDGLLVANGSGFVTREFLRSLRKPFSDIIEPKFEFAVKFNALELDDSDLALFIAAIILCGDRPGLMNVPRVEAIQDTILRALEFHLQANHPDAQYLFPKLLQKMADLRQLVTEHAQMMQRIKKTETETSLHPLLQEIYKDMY
Retinoic acid receptor RXR-alpha (Homo sapiens), sequence (P19793 whole entry, looked up): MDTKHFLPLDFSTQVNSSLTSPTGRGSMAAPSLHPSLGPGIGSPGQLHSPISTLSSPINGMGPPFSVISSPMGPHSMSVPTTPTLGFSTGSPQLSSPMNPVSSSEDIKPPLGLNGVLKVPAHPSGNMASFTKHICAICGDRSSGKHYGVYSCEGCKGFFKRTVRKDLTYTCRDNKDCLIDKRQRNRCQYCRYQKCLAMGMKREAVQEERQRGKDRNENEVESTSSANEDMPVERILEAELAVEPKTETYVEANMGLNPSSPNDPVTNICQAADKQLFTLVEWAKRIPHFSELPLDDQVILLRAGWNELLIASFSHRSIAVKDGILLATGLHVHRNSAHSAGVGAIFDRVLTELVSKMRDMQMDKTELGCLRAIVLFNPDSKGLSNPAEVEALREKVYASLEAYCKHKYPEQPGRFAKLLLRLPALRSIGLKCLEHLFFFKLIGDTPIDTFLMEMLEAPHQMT
Glucocorticoid receptor (Homo sapiens), sequence (P04150 whole entry, looked up): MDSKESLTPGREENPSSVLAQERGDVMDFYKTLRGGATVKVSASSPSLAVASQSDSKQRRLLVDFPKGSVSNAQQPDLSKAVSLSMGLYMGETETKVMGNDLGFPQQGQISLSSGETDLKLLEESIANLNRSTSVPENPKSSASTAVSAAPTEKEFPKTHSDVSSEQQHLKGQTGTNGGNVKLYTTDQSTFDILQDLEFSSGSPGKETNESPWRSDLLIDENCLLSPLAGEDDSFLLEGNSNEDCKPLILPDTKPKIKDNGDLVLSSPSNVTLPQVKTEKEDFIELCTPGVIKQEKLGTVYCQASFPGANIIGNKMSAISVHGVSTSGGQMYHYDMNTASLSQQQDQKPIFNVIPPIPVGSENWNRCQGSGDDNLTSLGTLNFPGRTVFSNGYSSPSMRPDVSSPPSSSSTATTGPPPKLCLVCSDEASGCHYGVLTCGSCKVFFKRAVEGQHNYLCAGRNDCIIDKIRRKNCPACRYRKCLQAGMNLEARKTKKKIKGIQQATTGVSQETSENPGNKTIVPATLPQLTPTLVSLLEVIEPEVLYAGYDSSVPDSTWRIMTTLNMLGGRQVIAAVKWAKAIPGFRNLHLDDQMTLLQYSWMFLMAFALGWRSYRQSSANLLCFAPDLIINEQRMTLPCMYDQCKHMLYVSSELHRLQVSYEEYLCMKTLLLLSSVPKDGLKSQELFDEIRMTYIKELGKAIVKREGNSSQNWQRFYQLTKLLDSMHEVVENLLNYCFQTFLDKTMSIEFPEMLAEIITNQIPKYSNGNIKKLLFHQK
Thyroid hormone receptor beta (Homo sapiens), sequence (P10828 whole entry, looked up): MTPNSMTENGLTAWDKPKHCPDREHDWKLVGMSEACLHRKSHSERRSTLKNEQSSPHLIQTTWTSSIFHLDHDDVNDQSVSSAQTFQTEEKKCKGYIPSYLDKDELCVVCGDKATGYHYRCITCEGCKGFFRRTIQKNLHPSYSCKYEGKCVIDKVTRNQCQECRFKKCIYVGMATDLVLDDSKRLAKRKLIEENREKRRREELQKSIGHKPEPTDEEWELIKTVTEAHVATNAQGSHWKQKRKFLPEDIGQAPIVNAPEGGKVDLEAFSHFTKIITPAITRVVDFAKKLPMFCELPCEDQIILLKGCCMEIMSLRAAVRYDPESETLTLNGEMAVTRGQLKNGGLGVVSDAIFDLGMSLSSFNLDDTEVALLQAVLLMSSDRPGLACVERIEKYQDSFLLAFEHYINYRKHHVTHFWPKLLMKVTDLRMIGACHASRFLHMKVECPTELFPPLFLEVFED
Vitamin D3 receptor (Homo sapiens), sequence (P11473 whole entry, looked up): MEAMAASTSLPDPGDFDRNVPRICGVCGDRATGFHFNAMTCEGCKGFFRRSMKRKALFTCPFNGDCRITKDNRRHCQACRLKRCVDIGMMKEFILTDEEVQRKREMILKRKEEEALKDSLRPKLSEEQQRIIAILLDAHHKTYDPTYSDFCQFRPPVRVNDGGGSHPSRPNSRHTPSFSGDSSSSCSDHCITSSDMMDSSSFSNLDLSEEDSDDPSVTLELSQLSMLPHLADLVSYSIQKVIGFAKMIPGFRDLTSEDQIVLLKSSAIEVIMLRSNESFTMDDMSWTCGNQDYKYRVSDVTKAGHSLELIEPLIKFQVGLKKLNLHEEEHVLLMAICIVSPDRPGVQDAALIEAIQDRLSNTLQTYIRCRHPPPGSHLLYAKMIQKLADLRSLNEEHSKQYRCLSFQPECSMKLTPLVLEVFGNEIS

Consider `CC(C)C=O`, for which the call in experiment [1], in [4], in experiment [5], in experiment [6], in [8] and in experiment [9] was inactive. The max response in [2] is -3.06%; in [7], 3.23%; in experiment [10], -14.5%. Further, the Potency result in experiment [3], in experiment [12] and in [13] was “inactive” in each case. Besides, the activity change % (negative = inhibition) in experiment [11] is -10% (inactive). In addition, the activation in experiment [14] was 0.787% (inactive); in [15] it was -1.3% (inactive).
On to `C/C(C=O)=C/c1ccccc1`, for which the outcome in [1], in experiment [4], in experiment [16], in experiment [5], in experiment [6] and in [8] was inactive. Also, the outcome in experiment [9] was inactive. For the same molecule, the max response in [2] is -13.6%; in [7] it was -15.6%; in [10], 2.35%; in experiment [17], -7.56% (inactive). Moreover, the Potency entry in experiment [3] and in [12] was “inactive” throughout. For the same molecule, in experiment [11], the activity change % (negative = inhibition) was -5.38% (inactive). Also, the activation in experiment [15] is -1.45% (inactive).
In the case of `CC(=O)c1ccc([N+](=O)[O-])cc1`, the molecule was classed as inactive in [1], in experiment [4], in experiment [5], in [6], in [8] and in experiment [9]. In addition, the max response was 10.4% in experiment [2], -7.91% in [7], 4.7% in [10] and 1.74% (inactive) in experiment [17]. For the same molecule, the Potency entry in experiment [3] and in experiment [12] was “inactive” each time. In [11], the activity change % (negative = inhibition) was -0.995% (inactive). Moreover, in experiment [15], the activation is 0.321% (inactive).
Take `Nc1ccccc1[N+](=O)[O-]`: the molecule was classed as inactive in [1], in [4], in experiment [16] and in experiment [8]. Further, the max response in experiment [2] was 35.9%; in experiment [7], -4.62%; in experiment [10], 1.56%; in [17], -0.391% (inactive). For the same molecule, the Potency result in experiment [3], in experiment [12] and in experiment [13] was “inactive” throughout. For the same molecule, in experiment [11], the activity change % (negative = inhibition) was -6.45% (inactive). Further, the activation in experiment [14] was -3.02% (inactive); in [15] it was 0.892% (inactive).
`C=C(C)OC(C)=O`: the activation in experiment [18] is -3.17% (inactive); in [14], -0.827% (inactive); in experiment [15] it was -0.753% (inactive). Also, the molecule was called inactive in experiment [4], in experiment [5] and in [8]. Also, the max response came out at 12.6% in experiment [7] and 12.2% in experiment [10]. In [11], the activity change % (negative = inhibition) is 24.9% (inactive). In addition, the Potency entry in experiment [12] and in [13] was “inactive” each time.
For the molecule `Cc1ccco1`, the activation is -1.2% (inactive) in experiment [18], 2.07% (inactive) in experiment [14] and -0.364% (inactive) in experiment [15]. In addition, the molecule was classed as inactive in experiment [4], in experiment [5], in [6], in experiment [8] and in [9]. Further, the results for the max response in experiment [7], in experiment [10] and in experiment [17] were -10.8%, -5.98% and 5.14% (inactive), respectively. Also, the activity change % (negative = inhibition) in experiment [11] was 12.3% (inactive). Besides, the Potency entry in experiment [12] was “inactive”.
For the molecule `NS(=O)(=O)O`, the molecule was called inactive in experiment [1], in [4], in experiment [16], in experiment [5], in [6] and in [8]. Besides, the outcome in [9] was inactive. Besides, the max response in [2] was -9.24%; in experiment [7], 0.843%; in experiment [10] it was 1.78%. For the same molecule, the Potency entry in experiment [3], in experiment [12] and in experiment [13] was “inactive” throughout. Further, the activity change % (negative = inhibition) in [11] was -4.41% (inactive). The activation in [14] is -0.9% (inactive).
